# In PubChem BioAssay:
# The source made the active and inactive calls.
# Experiments:
# [1] = system: PRMT1 (protein arginine N-methyltransferase 1); experiment: PRMT1 binders on small-molecule microarrays, primary screen, biochemical, small-molecule microarray, 635 nm fluorescence (AID 1088); conditions: small-molecule microarray binding, higher = more signal;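 note: binding of Prmt1 protein to compounds spotted on small-molecule microarray slides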
# [2] = yeast growth modulation, basal conditions, primary screen, YJM789 clinical isolate, OD600, 24 h (AID 1089);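 note: growth of clinical yeast isolate S. cerevisiae YJM 789 seeded 1000 cells per well; test concentration not given here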; conditions: S. cerevisiae YJM789 growth, higher = more signal, called active from +8 up or from −8 down
# [3] = fission yeast growth modulation, primary screen, strain 972, OD600, 24 h, no modulator (AID 1090);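 note: basal condition with compound alone and no growth modifier present; test concentration not given here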; conditions: S. pombe 972 growth, higher = more signal, called active from +8 up or from −8 down
# [4] = S. cerevisiae growth modulation with rapamycin, primary screen, strain BY4716, OD600, 96 h (AID 1091); conditions: higher = more signal, called active from +8 up or from −8 down; note: test concentration not given here
# [5] = biological target: Torsin-1A-interacting protein 2 (Homo sapiens) (UniProt Q8NFQ8); experiment: LULL1 binders on small-molecule microarray, primary screen, cell lysate, human LULL1 lysate, 635/667 nm fluorescence (AID 1092); conditions: hLULL1 lysate binding, 635 nm fluorescence, higher = more signal;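 note: probe is lysate of COS7 cells overexpressing human LULL1; score merges per-feature 667 nm fluorescence with signal-to-noise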
# Torsin-1A-interacting protein 2 (Homo sapiens), sequence (Q8NFQ8 whole entry, looked up): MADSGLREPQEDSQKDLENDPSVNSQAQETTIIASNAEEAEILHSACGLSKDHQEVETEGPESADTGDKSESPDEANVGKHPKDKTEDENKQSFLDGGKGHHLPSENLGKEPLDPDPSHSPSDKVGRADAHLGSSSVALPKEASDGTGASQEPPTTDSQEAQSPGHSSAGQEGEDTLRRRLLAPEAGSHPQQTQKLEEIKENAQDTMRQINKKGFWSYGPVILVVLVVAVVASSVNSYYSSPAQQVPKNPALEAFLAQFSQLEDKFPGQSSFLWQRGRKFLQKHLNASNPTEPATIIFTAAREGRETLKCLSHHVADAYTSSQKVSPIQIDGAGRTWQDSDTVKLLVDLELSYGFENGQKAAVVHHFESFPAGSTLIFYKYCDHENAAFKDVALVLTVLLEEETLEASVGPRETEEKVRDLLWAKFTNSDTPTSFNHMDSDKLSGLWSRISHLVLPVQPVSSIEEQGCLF
# [6] = E. coli growth modulation, two-sided OD650, primary screen, E. coli filamentation project, strain DRC41, 24 h (AID 1093); conditions: OD650, 24 h, higher = more signal, called active from +8 up or from −8 down;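 note: MC1000 strain lacking acrAB efflux and sulA so SOS filamentation is blocked; test concentration not given here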
# [7] = small-molecule microarray binders of probe aLefty2, primary screen, biochemical, biotinylated probe, 635/667 nm fluorescence (AID 1094); conditions: higher = more signal;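 note: score merges spot fluorescence near 667 nm with spot signal-to-noise ratio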
# [8] = system: Noggin (protein binding on small-molecule microarray); experiment: Noggin binders on small-molecule microarray, primary screen, biochemical, 635/667 nm fluorescence (AID 1095); conditions: 635 nm fluorescence, higher = more signal;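 note: score merges 667 nm feature fluorescence with signal to noise over triplicate slides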
# [9] = biological target: Neurogenic locus notch homolog protein 3 (Homo sapiens) (UniProt Q9UM47); experiment: NOTCH3 binders on small-molecule microarray, primary screen, biochemical, 635/667 nm fluorescence (AID 1096); conditions: NOTCH3 binding, 635 nm fluorescence, higher = more signal
# Neurogenic locus notch homolog protein 3 (Homo sapiens), sequence (Q9UM47 whole entry, looked up): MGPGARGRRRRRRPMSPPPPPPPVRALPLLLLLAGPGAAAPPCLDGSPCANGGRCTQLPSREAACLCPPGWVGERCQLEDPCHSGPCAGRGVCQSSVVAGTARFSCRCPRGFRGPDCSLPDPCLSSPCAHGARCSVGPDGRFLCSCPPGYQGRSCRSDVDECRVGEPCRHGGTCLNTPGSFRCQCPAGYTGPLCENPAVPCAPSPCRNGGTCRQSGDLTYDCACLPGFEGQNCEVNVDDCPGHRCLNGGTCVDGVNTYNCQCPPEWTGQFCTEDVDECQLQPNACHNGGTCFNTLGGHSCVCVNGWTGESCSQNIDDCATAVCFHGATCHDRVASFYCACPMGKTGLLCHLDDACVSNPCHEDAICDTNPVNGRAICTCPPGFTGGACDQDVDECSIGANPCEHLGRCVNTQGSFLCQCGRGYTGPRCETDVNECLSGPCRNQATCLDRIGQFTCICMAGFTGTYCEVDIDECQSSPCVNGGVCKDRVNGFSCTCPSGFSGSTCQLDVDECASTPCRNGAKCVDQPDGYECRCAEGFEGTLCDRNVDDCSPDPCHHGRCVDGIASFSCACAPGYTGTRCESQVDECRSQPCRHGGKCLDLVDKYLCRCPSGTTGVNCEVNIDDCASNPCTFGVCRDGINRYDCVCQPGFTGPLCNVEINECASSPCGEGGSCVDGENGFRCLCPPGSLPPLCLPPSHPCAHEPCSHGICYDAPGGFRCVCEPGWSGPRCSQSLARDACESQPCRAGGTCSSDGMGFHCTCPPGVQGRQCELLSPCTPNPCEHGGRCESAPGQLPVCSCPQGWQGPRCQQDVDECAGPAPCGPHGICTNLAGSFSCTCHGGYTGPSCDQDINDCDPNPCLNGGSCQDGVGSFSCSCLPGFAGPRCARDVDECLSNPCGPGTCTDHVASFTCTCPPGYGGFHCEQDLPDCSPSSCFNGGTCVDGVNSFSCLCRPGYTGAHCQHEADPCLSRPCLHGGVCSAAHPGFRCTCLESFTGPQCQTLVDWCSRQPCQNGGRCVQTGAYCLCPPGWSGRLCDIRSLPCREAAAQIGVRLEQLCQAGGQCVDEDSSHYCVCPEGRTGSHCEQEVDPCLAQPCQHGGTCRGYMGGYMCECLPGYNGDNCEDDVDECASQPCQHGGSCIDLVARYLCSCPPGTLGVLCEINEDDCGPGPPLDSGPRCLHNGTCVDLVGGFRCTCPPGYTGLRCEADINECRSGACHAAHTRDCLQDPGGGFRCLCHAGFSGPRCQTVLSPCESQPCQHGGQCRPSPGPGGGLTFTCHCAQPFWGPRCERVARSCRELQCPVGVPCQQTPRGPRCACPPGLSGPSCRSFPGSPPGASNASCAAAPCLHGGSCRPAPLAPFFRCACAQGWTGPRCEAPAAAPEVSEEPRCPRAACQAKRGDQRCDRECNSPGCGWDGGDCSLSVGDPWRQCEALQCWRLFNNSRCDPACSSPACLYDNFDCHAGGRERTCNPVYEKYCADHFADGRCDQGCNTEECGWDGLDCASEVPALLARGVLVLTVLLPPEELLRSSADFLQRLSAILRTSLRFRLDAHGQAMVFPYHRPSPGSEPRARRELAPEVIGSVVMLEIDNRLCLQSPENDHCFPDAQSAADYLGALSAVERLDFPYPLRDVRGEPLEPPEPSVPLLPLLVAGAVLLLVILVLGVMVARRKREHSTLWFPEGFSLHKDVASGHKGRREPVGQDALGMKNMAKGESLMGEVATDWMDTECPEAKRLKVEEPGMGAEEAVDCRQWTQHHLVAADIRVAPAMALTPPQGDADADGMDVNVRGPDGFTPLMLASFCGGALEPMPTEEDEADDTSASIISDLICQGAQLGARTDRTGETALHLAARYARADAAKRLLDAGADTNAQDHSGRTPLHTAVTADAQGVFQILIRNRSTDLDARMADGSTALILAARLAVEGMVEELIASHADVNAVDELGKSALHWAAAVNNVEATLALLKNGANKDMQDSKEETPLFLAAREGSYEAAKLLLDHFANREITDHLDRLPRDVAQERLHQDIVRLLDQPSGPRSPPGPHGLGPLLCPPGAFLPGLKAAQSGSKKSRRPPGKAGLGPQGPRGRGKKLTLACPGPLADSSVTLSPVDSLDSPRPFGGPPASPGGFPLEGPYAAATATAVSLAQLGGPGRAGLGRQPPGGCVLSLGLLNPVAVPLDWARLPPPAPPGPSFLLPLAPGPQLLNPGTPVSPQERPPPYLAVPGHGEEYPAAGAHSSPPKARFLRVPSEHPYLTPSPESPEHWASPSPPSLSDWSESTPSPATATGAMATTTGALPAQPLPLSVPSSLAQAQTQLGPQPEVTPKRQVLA
# [10] = small-molecule microarray binders of probe aEGFR, primary screen, biochemical, biotinylated probe, 635/667 nm fluorescence (AID 1097); conditions: higher = more signal;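 note: probe is a biotinylated anti-EGFR antibody binding compounds printed on slides; score combines fluorescence near 667 nm and signal to noise of each spot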
# [11] = system: Plasmodium falciparum Sir2 (PF13_0152, Sir2A); experiment: pfSir2 binders on small-molecule microarrays, primary screen, biochemical, small-molecule microarray, 635 nm fluorescence (AID 1098); conditions: small-molecule microarray binding, fluorescence 635 nm; higher = more signal;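 note: score merges spot fluorescence intensity with its signal-to-noise ratio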
# [12] = small-molecule microarray binders of probe aDKK1, primary screen, biochemical, biotinylated probe, 635/667 nm fluorescence (AID 1099); conditions: higher = more signal;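 note: score merges 667nm spot fluorescence with signal to noise across triplicate slides; reference of the scale not given here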
# [13] = small-molecule microarray binders of probe aCHRDL2, primary screen, biochemical, biotinylated probe, 635/667 nm fluorescence (AID 1100); conditions: higher = more signal
# [14] = splicing luciferase reporter signal modulators, primary screen, spliceosome inhibition project, cell-based, HEK293, splice +/- reporter (AID 1101); conditions: luminescence, 24 h, higher = more signal, called active from +8 up or from −8 down;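 note: HEK293 cells carrying a splicing-competent luciferase reporter gene; test concentration not given here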
# [15] = biological target: Fibroblast growth factor 10 (Homo sapiens) (UniProt O15520); experiment: FGF10 binders on small-molecule microarrays, primary screen, biochemical, small-molecule microarray, 635 nm fluorescence (AID 1102); conditions: FGF10 binding, fluorescence 635 nm, higher = more signal
# Fibroblast growth factor 10 (Homo sapiens), sequence (O15520 whole entry, looked up): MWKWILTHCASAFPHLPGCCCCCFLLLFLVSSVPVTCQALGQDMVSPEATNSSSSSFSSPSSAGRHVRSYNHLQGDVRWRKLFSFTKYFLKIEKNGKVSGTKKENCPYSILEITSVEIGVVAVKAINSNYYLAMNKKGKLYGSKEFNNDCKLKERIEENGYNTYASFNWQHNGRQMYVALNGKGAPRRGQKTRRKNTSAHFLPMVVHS
# [16] = system: glycogen synthase kinase-3 (GSK3A per assay name; protocol says GSK3B); experiment: GSK3 binders on small-molecule microarrays, primary screen, biochemical, small-molecule microarray, 635 nm fluorescence, GSK3A (AID 1103); conditions: small-molecule microarray binding, fluorescence 635 nm; higher = more signal; note: the record names both GSK3A and GSK3B
# [17] = biological target: Epidermal growth factor receptor (Homo sapiens) (UniProt P00533); experiment: EGFR binders on small-molecule microarrays, primary screen, biochemical, small-molecule microarray, 635 nm fluorescence (AID 1104); conditions: EGFR binding, higher = more signal;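 note: score merges 667 nm emission intensity with spot signal to noise over triplicate slides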
# Epidermal growth factor receptor (Homo sapiens), sequence (P00533 whole entry, looked up): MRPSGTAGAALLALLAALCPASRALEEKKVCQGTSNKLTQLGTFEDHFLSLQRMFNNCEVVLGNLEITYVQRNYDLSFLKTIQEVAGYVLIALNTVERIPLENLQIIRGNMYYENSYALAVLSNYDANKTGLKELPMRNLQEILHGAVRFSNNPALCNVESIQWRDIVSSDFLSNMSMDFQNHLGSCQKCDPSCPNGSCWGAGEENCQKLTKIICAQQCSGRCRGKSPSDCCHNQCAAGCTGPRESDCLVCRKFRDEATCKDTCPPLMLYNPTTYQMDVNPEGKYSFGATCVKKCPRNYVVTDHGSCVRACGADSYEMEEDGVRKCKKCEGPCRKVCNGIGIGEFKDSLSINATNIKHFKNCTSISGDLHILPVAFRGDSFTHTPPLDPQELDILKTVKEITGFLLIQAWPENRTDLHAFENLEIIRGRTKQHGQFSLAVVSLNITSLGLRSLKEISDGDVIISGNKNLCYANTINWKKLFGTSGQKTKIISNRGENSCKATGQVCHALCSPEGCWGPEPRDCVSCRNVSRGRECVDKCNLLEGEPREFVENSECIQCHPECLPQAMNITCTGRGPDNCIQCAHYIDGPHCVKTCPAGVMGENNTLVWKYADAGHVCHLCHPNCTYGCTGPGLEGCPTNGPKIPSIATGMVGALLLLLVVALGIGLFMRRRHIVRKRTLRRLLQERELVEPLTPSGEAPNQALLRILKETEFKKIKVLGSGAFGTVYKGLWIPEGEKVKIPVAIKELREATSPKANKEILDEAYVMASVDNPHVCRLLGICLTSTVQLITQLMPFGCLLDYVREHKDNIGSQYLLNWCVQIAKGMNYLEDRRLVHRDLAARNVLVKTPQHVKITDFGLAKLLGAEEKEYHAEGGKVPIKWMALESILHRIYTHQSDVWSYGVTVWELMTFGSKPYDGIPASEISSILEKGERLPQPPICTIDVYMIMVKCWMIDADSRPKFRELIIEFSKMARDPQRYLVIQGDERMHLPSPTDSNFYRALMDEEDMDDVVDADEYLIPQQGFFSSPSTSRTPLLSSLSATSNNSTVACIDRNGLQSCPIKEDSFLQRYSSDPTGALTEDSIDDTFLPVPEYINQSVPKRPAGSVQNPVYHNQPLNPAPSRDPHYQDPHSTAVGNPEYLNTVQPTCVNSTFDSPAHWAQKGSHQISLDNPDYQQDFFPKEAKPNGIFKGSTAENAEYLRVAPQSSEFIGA
# [18] = biological target: Follistatin-related protein 3 (Homo sapiens) (UniProt O95633); experiment: FSTL3 binders on small-molecule microarrays, primary screen, biochemical, small-molecule microarray, 635 nm fluorescence (AID 1105); conditions: FSTL3 binding, higher = more signal;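 note: score merges emission near 667 nm and signal to noise per printed spot across three slides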
# Follistatin-related protein 3 (Homo sapiens), sequence (O95633 whole entry, looked up): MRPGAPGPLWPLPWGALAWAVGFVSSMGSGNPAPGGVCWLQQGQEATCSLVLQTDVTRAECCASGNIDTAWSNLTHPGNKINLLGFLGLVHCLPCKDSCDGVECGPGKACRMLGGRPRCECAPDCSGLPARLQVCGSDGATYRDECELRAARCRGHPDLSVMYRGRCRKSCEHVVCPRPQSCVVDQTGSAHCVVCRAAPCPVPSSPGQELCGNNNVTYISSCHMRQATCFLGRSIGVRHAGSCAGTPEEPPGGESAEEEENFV
# [19] = biological target: Dickkopf-related protein 1 (Homo sapiens) (UniProt O94907); experiment: DKK1 binders on small-molecule microarrays, primary screen, biochemical, small-molecule microarray, 635 nm fluorescence scan (AID 1106); conditions: DKK1 binding, higher = more signal;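 note: score merges emission near 667 nm with signal to noise over three replicate slides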
# Dickkopf-related protein 1 (Homo sapiens), sequence (O94907 whole entry, looked up): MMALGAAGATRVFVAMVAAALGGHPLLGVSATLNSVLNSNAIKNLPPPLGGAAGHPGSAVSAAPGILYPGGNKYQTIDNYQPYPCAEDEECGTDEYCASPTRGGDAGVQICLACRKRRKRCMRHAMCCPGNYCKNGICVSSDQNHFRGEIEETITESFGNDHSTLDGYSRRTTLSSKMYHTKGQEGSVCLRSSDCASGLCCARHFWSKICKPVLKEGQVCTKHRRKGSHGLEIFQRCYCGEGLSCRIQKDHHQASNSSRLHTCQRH
# [20] = system: Inhibin beta A chain (activin A); experiment: INHBA (activin A) binders on microarrays, primary screen, biochemical, small-molecule microarray, 635 nm fluorescence scan (AID 1107); conditions: small-molecule microarray binding, higher = more signal;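 note: mouse activin A protein probed at 4.33 µg/mL on printed slides; score merges bound-protein fluorescence near 667 nm with spot signal-to-noise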
SMILES,composite z-score [1],z-score [2],z-score [3],z-score [4],composite z-score [5],z-score [6],composite z-score [7],composite z-score [8],composite z-score [9],composite z-score [10],composite z-score [11],composite z-score [12],composite z-score [13],z-score [14],composite z-score [15],composite z-score [16],composite z-score [17],composite z-score [18],composite z-score [19],composite z-score [20]
CO[C@H]1O[C@H](CO)[C@@H](OC(=O)Nc2ccc(Oc3ccccc3)cc2)[C@H](OC(=O)Nc2ccccc2)[C@H]1OC(=O)Nc1ccccc1,1.55,1.48 (inactive),0.613 (inactive),-1.75 (inactive),3.26,0.939 (inactive),0.286,0.7,1.13,0.13,1.5,0.636,0.766,0.511 (inactive),1.35,1.33,0.24,1.2,0.113,0.185
C=CCC(OC(C)=O)[C@@H]1[C@@H](N(Cc2cccc3ccccc23)C(=O)c2cccc3ccccc23)c2cc(OCCCO)ccc2N1C(=O)c1ccc2ccccc2n1 (stereo not given in full),0.346,-1.03 (inactive),0.626 (inactive),-0.964 (inactive),0.681,-0.764 (inactive),-0.0102,0.282,-0.0176,-0.0549,-0.0758,-0.095,0.181,-0.202 (inactive),0.635,0.0702,-0.0538,0.256,-0.501,1.45
CC(C)C[C@@H]1NC(=O)[C@H]2C[C@@H](C(=O)NCCCCCCNC(=O)CS)[C@@H](c3cccc(OCCO)c3)N2C1=O,1.4,-2 (inactive),0.251 (inactive),0.24 (inactive),2.85,0.645 (inactive),-0.108,1.7,1.04,0.0798,1.54,0.0362,-0.139,-0.576 (inactive),1.39,1.27,1.23,1.49,1.94,0.525
COc1ccc([Si](C)(C)[C@H]2[C@H](CCn3cc([C@H](O)c4ccccc4)nn3)O[C@@]3(C(=O)N(Cc4cccc(N5CCC5=O)c4)c4ccccc43)[C@@H]2C)cc1,0.423,-1.89 (inactive),0.399 (inactive),1.82 (inactive),0.276,1.41 (inactive),-0.196,0.806,0.349,-0.167,1.32,-0.144,-0.206,-1.4 (inactive),0.66,-0.113,-0.0533,-0.108,-0.0723,0.714
COCCOC(=O)N1C(=O)[C@@]2(c3cc(C#CCNC(N)=O)ccc31)[C@H](C(=O)N1CCN(c3ncccn3)CC1)[C@H]1C(=O)O[C@H](c3ccccc3)[C@H](c3ccccc3)N1[C@@H]2c1ccccc1OCCO,1.47,2.12 (inactive),1.71 (inactive),4.95 (inactive),1.79,1.72 (inactive),0.181,0.808,1.12,-0.0286,1.2,0.265,0.714,-0.619 (inactive),1.13,0.0685,0.736,1.24,1.7,1.02
C=CC[C@@]1(C(=O)N2CCOCC2)N=C(c2ccc(OCCCO)cc2)O[C@@H]1c1ccccc1N=[N+]=[N-],1.54,-1.27 (inactive),-1.02 (inactive),0.811 (inactive),3.41,0.639 (inactive),0.362,0.998,1.13,0.353,0.904,1.01,1.08,-2.33 (inactive),1.31,0.951,0.279,0.606,0.174,1.16
CC=CC(O)C1C=CC2C(=O)N(c3ccccc3)C(=O)C2N1Nc1ccc(C(C)C)cc1 (stereo not given),1.53,0.842 (inactive),0.877 (inactive),1.06 (inactive),3.13,-1.71 (inactive),0.183,0.321,1.05,0.14,0.534,0.75,0.973,-0.235 (inactive),0.878,1.24,0.122,1.3,0.14,0.841
CC(C)c1ccc(NN2C(C(O)c3c(F)cccc3Cl)C=CC3C(=O)N(c4ccccc4)C(=O)C32)cc1 (stereo not given),1.48,0.808 (inactive),1.83 (inactive),1.63 (inactive),3,-2.2 (inactive),0.545,-0.041,1.07,0.431,0.683,1.24,1.13,-1.11 (inactive),0.62,0.852,0.389,0.766,-0.247,0.945
O=C1OCCC=C[C@H]2OC34C=CCN(Cc5ccccc5)C(=O)[C@H]3N(CCCO)C(=O)[C@@H]4C12 (stereo not given in full),-0.595,0.252 (inactive),-0.206 (inactive),-1.54 (inactive),0.549,2.79 (inactive),-0.0807,-0.335,-0.278,-0.175,0.53,-0.33,-0.182,-1.74 (inactive),-0.745,-1.44,-0.873,-0.512,-0.179,0.399
